In PubChem BioAssay AID488969 (Vanderbilt High Throughput Screening Facility, 2010):
In all, about 110,000 compounds were measured (“z-score”: median about -0.1, highest 2% from about 2 on). For the sample, the highest values were picked, then their nearest neighbours and some compounds at random. Calls of active or inactive are those of the source.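 The calls were made as follows: active = z-score in the third read window above 3 or below -3; inactive = the rest.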

These compounds were tested against Metabotropic glutamate receptor 8 (Rattus norvegicus) (UniProt P70579) (assay: rat mGluR8 modulators via GIRK flux, primary screen, cell-based, thallium flux, HTS (AID 488969)). Conditions: HEK293 rat mGluR8, GIRK (G protein-gated inwardly rectifying potassium channel) thallium flux, FluoZin2; at 10 µM; stronger effect = higher value.
Metabotropic glutamate receptor 8 (Rattus norvegicus), sequence (P70579 whole entry, looked up): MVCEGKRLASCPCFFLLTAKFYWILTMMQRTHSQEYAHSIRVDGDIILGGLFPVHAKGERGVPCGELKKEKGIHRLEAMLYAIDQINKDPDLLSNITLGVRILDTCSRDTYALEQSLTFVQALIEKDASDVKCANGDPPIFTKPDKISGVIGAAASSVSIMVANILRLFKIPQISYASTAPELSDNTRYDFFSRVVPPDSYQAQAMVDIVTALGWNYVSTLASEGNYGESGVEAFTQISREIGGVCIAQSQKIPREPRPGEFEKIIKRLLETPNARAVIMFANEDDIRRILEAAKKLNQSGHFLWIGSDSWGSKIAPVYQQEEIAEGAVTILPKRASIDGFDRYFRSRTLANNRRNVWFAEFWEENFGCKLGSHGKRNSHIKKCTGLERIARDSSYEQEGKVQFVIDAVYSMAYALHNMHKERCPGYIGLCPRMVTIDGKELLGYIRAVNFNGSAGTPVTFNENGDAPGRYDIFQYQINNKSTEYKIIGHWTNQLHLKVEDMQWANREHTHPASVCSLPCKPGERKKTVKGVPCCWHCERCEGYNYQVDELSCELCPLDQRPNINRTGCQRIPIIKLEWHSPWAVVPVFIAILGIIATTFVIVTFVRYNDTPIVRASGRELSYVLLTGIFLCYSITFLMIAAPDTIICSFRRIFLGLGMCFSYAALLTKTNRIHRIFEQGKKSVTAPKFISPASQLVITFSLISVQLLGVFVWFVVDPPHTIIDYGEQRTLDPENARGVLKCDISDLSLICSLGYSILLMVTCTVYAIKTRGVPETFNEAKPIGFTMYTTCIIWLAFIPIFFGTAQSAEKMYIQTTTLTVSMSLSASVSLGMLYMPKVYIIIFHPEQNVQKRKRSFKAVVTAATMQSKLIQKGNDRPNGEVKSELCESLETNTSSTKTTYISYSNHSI

SMILES	z-score
COc1ccc(-n2c(=O)[nH]c3ccccc3c2=O)cc1	0.343
CC(C)CN(CC(C)C)c1ccc(C=C2C(=O)NC(=S)NC2=O)cc1[N+](=O)[O-]	2.35
C[N+]1=C(/C=C/Nc2ccccc2)C(C)(C)c2ccccc21	-1.45
Cc1[nH]c2ccccc2c1CCCNC1CCCCC1	0.385
CCN(CC)Cc1c[nH]c2ccccc12	-0.122
CCOC(C(=O)OCCC[N+](C)(CC)CC)(c1ccccc1)c1ccccc1	0.315
Cc1cc(C)nc(NC2=NCCS2)n1	0.179
CCC(C)N1C(=O)/C(=C\c2ccc(N3CCCCCC3)cc2)C(=O)NC1=S (stereo not drawn)	-0.384
CCCC(=O)Nc1cc(C(=O)N2CCC3(CC2)OCCO3)ccc1S(=O)(=O)c1ccc(C)cc1	-0.0584
CCCCCn1c(=O)c(C(=O)Nc2c(C)n(C)n(-c3ccccc3)c2=O)c(O)c2ccccc21	-0.252
CN(C(=O)Oc1ccc(Cl)c2cccnc12)c1ccccc1	-0.251
CCCCn1c(O)c(C(CC)=Nc2ccc(OC)cc2OC)c(=O)[nH]c1=O	-1.4
CCC(COC(=O)NC)NC(=O)Oc1cccc(C)c1 (stereo not drawn)	-0.336
CCN(CC)c1ccc(N=Cc2c(O)n(-c3ccc(Cl)cc3)c(=O)[nH]c2=O)cc1	0.126
C=C1N2CCC(CC2)C1(O)c1ccc(C)cc1 (stereo not drawn)	-0.123
c1ccc2c(CCNCc3ccc4c(c3)OCO4)c[nH]c2c1	2.19
CNCC1(c2ccccc2)CCCC1	0.566
CCc1ccc(N2C(=O)NC(=O)C(Cc3ccc(OC)cc3OC)C2=O)cc1 (stereo not drawn)	-0.562
O=[N+]([O-])c1cc2c(cc1CNCCc1ccc3c(c1)OCO3)OCO2	0.309
Cc1cc(C)c(-n2c(O)c(/C=N/N3CCCCC3c3cccnc3)c(=O)[nH]c2=O)c(C)c1 (stereo not drawn)	-0.531
CN1/C(=C\C=Nc2ccccc2)C(C)(C)c2ccccc21	-0.319
O=C(Nc1ccc(Cl)cc1)Nc1nccs1	8.34 (active)
c1ccc2c(CNC3CCCCC3)c[nH]c2c1	4.16 (active)
CCN1CC=C(c2c[nH]c3ccccc23)CC1	2.05
COCCCn1c(-c2ccc(OC)cc2)cc(C(=O)NC2CCCCCCC2)c1C	-0.648

SMILES	z-score
COC(=O)c1ccccc1-n1c(C)nc2ccccc2c1=O	-0.159
CC(C)NC(C)C(=O)C12CC3CC(CC(C3)C1)C2 (stereo not drawn)	0.115
O=C(c1cc(S(=O)(=O)N2CCCCC2)ccc1F)N1CCC2(CC1)OCCO2	-0.0595
CCOc1ccc(N=Cc2c(O)n(C(C)(C)C)c(=O)[nH]c2=O)cc1	-0.283
COc1ccccc1C1=NCc2nnc(C)n2-c2ccc(Cl)cc21	0.478
CC/C(=N\Nc1ccccc1)c1c(O)n(C)c(=O)n(C)c1=O	-0.0457
CCCCN1C(=O)NC(=O)/C(=C/c2cnc(SC)nc2)C1=O	-0.221
COc1cc2[nH]c(=O)n(-c3cccc(Cl)c3)c(=O)c2cc1OC	-0.0317
Cn1cccc1CNCCc1ccc(F)cc1	-0.24
COc1ccc(CCNC(=O)COC(=O)Cc2ccccc2)cc1	-0.0964
O=C1C2CCCN2C(c2cccc(Cl)c2)N1c1ccccn1 (stereo not drawn)	-0.498
O=C1CN=C(c2ccccc2)c2ccccc2N1Cc1ccc(C(F)(F)F)cc1	0.646
c1ccc2c(CNC3CCCCCC3)c[nH]c2c1	-0.0434
C=CCOC(=O)C1=C(C)OC(N)=C(C(=O)OCC)C12C(=O)N(CC(N)=O)c1ccccc12 (stereo not drawn)	-0.605
Cc1ccc(N2C(=O)NC(=O)/C(=C\c3ccsc3)C2=O)cc1C	-0.165
Cc1ccc2nc(N3CCC(C(=O)N4CCC5(CC4)OCCO5)CC3)sc2c1	4.28 (active)
CC(C)N(CC(O)c1cccc([N+](=O)[O-])c1)C(C)C (stereo not drawn)	-0.309
CCC(C)C1N=C(c2ccccc2)c2cc(Cl)ccc2N(CC(=O)NCc2ccco2)C1=O (stereo not drawn)	-0.0258
CC(C)N1C(=O)/C(=C/C=C/c2ccco2)C(=O)N(Cc2ccco2)C1=O	6.08 (active)
CN(C)CCN=Cc1c(O)n(Cc2ccco2)c(=O)[nH]c1=O	0.184
CC(Cc1ccccc1Sc1ccc(O)cc1)N(C)C (stereo not drawn)	1.64
CCCCn1c(O)c(C(CC)=NCc2cc(OC)cc(OC)c2)c(=O)[nH]c1=O	-0.703
CN1CCC(N(C)c2nc(-c3ccccc3)nc3ccccc23)CC1	0.199
CCOC(=O)c1sc(/N=C/c2c(O)n(-c3cccc(C)c3)c(=O)[nH]c2=O)c(C#N)c1C	-0.627
CN1C(=O)NC(=O)C2(Cc3ccccc3N3CCOCC32)C1=O (stereo not drawn)	-0.307

SMILES	z-score
O=C(NC(=C(Cl)Cl)P(=O)(c1ccccc1)c1ccccc1)c1ccccc1	-0.29
CCOC(=O)C(O)(c1ccc(N(CC)S(=O)(=O)c2ccc(C)cc2)cc1)C(F)(F)F (stereo not drawn)	2.37
S=C1CN=C(c2ccccc2)c2cc(Cl)ccc2N1	4.29 (active)
O=c1c2ccccc2nc(CSc2ncnc3nc[nH]c23)n1-c1ccc(Cl)c(Cl)c1	-0.202
CCOc1ccc(-n2c(O)c(C=NCCCn3ccnc3)c(=O)[nH]c2=O)cc1	0.0171
Cc1nn(Cc2ccccc2)c(C)c1C=C1C(=O)NC(=O)NC1=O	2.1
CCCCn1c(C)c(C(=O)O)c2cc(OC)ccc21	-0.364
COCCn1c(-c2ccccc2)cc(C(=O)O)c1C	2.06
Cc1ccc(-n2c(/C=C/c3ccc4c(c3)OCO4)nc3ccccc3c2=O)cc1	-0.143
CCOC(=O)N(C)c1ccc(C(O)(C(=O)OCC)C(F)(F)F)cc1 (stereo not drawn)	-0.0433
Cc1ccc(Cc2c(C)nc3nc(SCC(=O)N4CCC5(CC4)OCCO5)nn3c2C)cc1	-0.0184
Cc1ccc(C)c(C2(O)CC(C)N(C)CC2C)c1 (stereo not drawn)	0.0958
COc1cc(-n2c(=S)[nH]c3ccccc3c2=O)c(Cl)cc1Cl	6.65 (active)
CC(C)CC(=O)NC(Oc1ccc(Cl)cc1)C(Cl)(Cl)Cl (stereo not drawn)	-0.379
CCCCCCN=C(C)c1c(O)n(CCCC)c(=O)[nH]c1=O	-2.32
CC(=O)N1CC(=O)Nc2ccc(Cl)cc2C1c1ccc(F)cc1 (stereo not drawn)	-0.284
O=C(COc1ccc(Cl)cc1)NC1CN2CCC1CC2 (stereo not drawn)	-0.215
CCC(C)N1C(=O)/C(=C/c2ccc3c(c2)CCN3CCCCl)C(=O)NC1=S (stereo not drawn)	-0.358
O=c1[nH]c2ccccc2c(=O)n1-c1cccc(Cl)c1	-0.0839
Fc1ccc(NC2=NCCS2)cc1Cl	4.82 (active)
COc1cc2[nH]c(=O)n(-c3ccccc3)c(=O)c2cc1OC	-0.252
Cc1ccccc1C1=NCC(=S)Nc2ccc(Cl)cc21	4.39 (active)
CCN1CCN(c2nc3c(c(=O)[nH]2)CCCC3)CC1	-0.0782
